Sampled rows, rich in hits. Any-hit rate of the full collection: about 21%.
SARS PLP yeast – qHTS of Yeast-based Assay for SARS-CoV PLP; S. cerevisiae expressing SARS-CoV PLpro, growth rescue; Potency, µM (doses to about 32.9 µM), most hits filed as activators; 0.19% of 330,000 active; further: nearly all actives have a fitted effect of over 55% in size
Cycloheximide cs – Cycloheximide Counterscreen for Small Molecule Inhibitors of Shiga Toxin. 12% of 300,000 active. AID 2314, 2010. cell reporter, cycloheximide protein synthesis inhibition counterscreen. max response, %; in the data active means max response mostly above about 13%, no sharp cut-off; inactive means mostly below about 14%; further: read at 38.3 µM for the half of the compounds with a filed dose
Pf growth 48h – Primary qHTS for delayed death inhibitors of the malarial parasite plastid, 48 hour incubation. P. falciparum luciferase growth in erythrocytes, 48 h. Potency, µM (highest dose often 28.7 µM), hits mostly inhibitors. 5.9% of 310,000 active. AID 504832, 2011; active means well fitted inhibition curve with a large enough effect; inconclusive means small, poorly fitted or top-dose-only effect, or another doubt; inactive means no such curve, though single readings can be large or run the other way
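Firefly luciferase activity from engineered P. falciparum reports growth; inhibitors lower the luminescent signal. Cultures contained 2% hematocrit erythrocytes at 0.1% final parasitemia.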
Pf growth 96h – Primary qHTS for delayed death inhibitors of the malarial parasite plastid, 96 hour incubation. P. falciparum luciferase reporter growth, 96 h. Potency, µM (titrated, usually from 28.7 µM), most hits filed as inhibitors. 6.9% of 320,000 active. AID 504834, 2011; active means well fitted inhibition curve with a large enough effect; inconclusive means small, poorly fitted or top-dose-only effect, or another doubt; inactive means no such curve, though single readings can be large or run the other way
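Two parasite generations (96 h, 37 C, 5% CO2) of compound exposure in infected erythrocytes (0.05% parasitemia, 2% hematocrit). Luciferase-reporter P. falciparum; decreased luminescence indicates inhibited growth, aimed at apicoplast-acting delayed death.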
Shiga inhibitor – A qHTS for Small Molecule Inhibitors of Shiga Toxin; AID 2315, 2010; 9.2% of 290,000 active; Vero cells, Shiga toxin protein synthesis inhibition reporter; inhibition, % at 38.7 µM; in the data active means inhibition mostly above about 28%, no sharp cut-off; inactive means mostly below about 43%
NS1 function inh – qHTS Assay for Inhibitors of Influenza NS1 Protein Function. AID 2326, 2010. Potency, µM (doses to about 46.1 µM). 0.4% of 270,000 active; further: actives are rising curves; nearly all actives have a fitted effect of over 50% in size
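OD600 was taken as the measure of yeast growth restored by compound in an NS1-expressing S. cerevisiae strain. Cells had been washed out of glucose medium and diluted 1:100 into galactose -URA medium, pH 6.0.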
Large screens that a line does not name were inactive. Unless noted, the call rests on the fitted dose curve.

Cc1ccc(C(=O)C2CCN(C(=S)NCCCOC(C)C)CC2)cc1	none
Cc1ccc(S(=O)(=O)N(CC(=O)NCCC2=CCCCC2)Cc2ccccc2F)cc1	Pf growth 48h inconclusive, Pf growth 96h 11.7µM
CC(=O)Nc1ccc(S(=O)(=O)Nc2nc3ccccc3nc2Sc2nncn2C)cc1	Cycloheximide cs 26, Shiga inhibitor 117, NS1 function inh inconclusive (no result: Pf growth 96h)
CCOc1ccc(Cl)cc1/C=N/NC(=O)c1ccccc1	Cycloheximide cs 28.9, Shiga inhibitor 65.3
CCOc1ccc2oc(C(=O)N(C)CCc3ccc(OC)c(OC)c3)c(C)c2c1	Pf growth 48h inconclusive, Pf growth 96h inconclusive (no result: Cycloheximide cs, Shiga inhibitor, NS1 function inh)
Cc1ccc(C(=O)NC2CC3CCCC(C2)N3C(=S)NCc2ccco2)cc1 (stereo not given)	Pf growth 48h 10µM
CC(=O)n1nc(-c2ccccc2)nc1NCc1ccc(F)cc1	Cycloheximide cs 20 (no result: Pf growth 96h)
COc1ccc(C2=C(Nc3ccc(C)cc3)c3ccccc3C2=O)cc1	Pf growth 48h 0.828µM
c1ccc(-c2nnc(CSc3nncs3)o2)cc1	Cycloheximide cs 46, Shiga inhibitor 63
Cc1cc(C(=O)Nc2ccc(N3CCOCC3)cc2)c2ccccc2n1	Pf growth 48h 9.28µM, Pf growth 96h 13.1µM
Cn1c(-c2ccc(F)cc2)cnc1NCc1ccccc1	Cycloheximide cs 20, Pf growth 96h inconclusive
Cc1csc(SC(C)C(=O)NC2CCCCC2C)n1 (stereo not given)	Pf growth 48h inconclusive (no result: Cycloheximide cs, Shiga inhibitor, NS1 function inh)
CCOC(=O)c1cc(C#N)c(SCc2cccc3ccccc23)nc1C	Pf growth 96h 9.3µM (no result: Pf growth 48h)
O=C(N/N=C/c1ccc(F)cc1)c1cc(-c2ccc3c(c2)OCO3)n[nH]1	none
Cc1ccc(C2/C(=C(\O)c3ccc4c(c3)OCCO4)C(=O)C(=O)N2CCCN(C)C)o1 (stereo not given)	Cycloheximide cs 19
O=C(c1cc(-c2ccncc2)nc2ccccc12)N1CCN(S(=O)(=O)/C=C/c2ccccc2)CC1	Pf growth 48h 1.9µM, Pf growth 96h inconclusive, NS1 function inh inconclusive
Cc1oc2c(CN3CCCC3)c(O)ccc2c(=O)c1-c1ccc(Br)cc1	Pf growth 48h 9.3µM, Pf growth 96h inconclusive
Cc1ccc(S(C)(=O)=O)cc1C(=O)OCC(=O)N1CCCC1=O	none (no result: Cycloheximide cs, Shiga inhibitor, NS1 function inh)
CN(C)S(=O)(=O)c1ccc(N2CCCC2)c(C(=O)Nc2ccc(F)cc2F)c1	Pf growth 48h inconclusive, Pf growth 96h inconclusive (no result: Cycloheximide cs, Shiga inhibitor, NS1 function inh)
Cc1ccc(S(=O)(=O)N2CCC(C(=O)NNC(=O)C3CC3)CC2)cc1Cl	Pf growth 48h inconclusive, Pf growth 96h inconclusive (no result: NS1 function inh)
CC(C)OC(=O)/C(=C/c1ccc(Br)cc1)NC(=O)c1ccco1	Pf growth 96h 13.1µM
CNC(=O)c1c(NC(=O)c2ccco2)sc2c1CCC2	Cycloheximide cs 31
Cc1ccc(OCC(=O)c2cc(C)n(-c3ccccc3)c2C)c([N+](=O)[O-])n1	Cycloheximide cs 45.5, Shiga inhibitor 64.0
COc1cc(OC)c(C(=O)Nc2ccc(C(=O)c3ccccc3)cc2)cc1OC	Pf growth 96h inconclusive
O=C(Nc1cccc([N+](=O)[O-])c1)c1ccc(CN2CCOCC2)cc1	Cycloheximide cs 39.0, Pf growth 96h 11.7µM, Shiga inhibitor 84.7
CCOC(=O)c1c(-c2ccc(C)o2)csc1NC(=S)NC(=O)N(C)C	Pf growth 48h inconclusive, Pf growth 96h inconclusive
COC(=O)/C(C#N)=C/c1c(N2CCN(c3ccccc3)CC2)nc2c(C)cccn2c1=O	Pf growth 48h 9.3µM, Pf growth 96h inconclusive
CCn1c(CCC(=O)Nc2ccccc2F)nnc1SCC(=O)Nc1ccc(OC)cc1	Pf growth 96h inconclusive
O=C(Nc1ccc(Cl)c(S(=O)(=O)N2CCOCC2)c1)c1ccccc1-c1ccc(C(F)(F)F)cc1	Pf growth 48h inconclusive, Pf growth 96h inconclusive
Cc1ccn(-c2ccc([N+](=O)[O-])cc2)n1	Cycloheximide cs 11.8, Pf growth 96h inconclusive, Shiga inhibitor 42.2
C/C(=N\N1CCN(Cc2ccccc2)CC1)c1ccco1	Shiga inhibitor 53
O=C(Nc1cccc(OCC(=O)N2CCOCC2)c1)c1cccc(Cl)c1	none
NC(=O)CSc1nnc(NC(=O)c2ccc(S(=O)(=O)N3CCCCC3)cc2)s1	Pf growth 48h inconclusive (no result: Cycloheximide cs, Shiga inhibitor, NS1 function inh)
CN(CC(=O)Nc1ccc(Cl)c(C(F)(F)F)c1)C(=O)c1cccc2cccnc12	Pf growth 48h inconclusive, Pf growth 96h inconclusive (no result: Cycloheximide cs, Shiga inhibitor, NS1 function inh)
N#C/C(=C/c1cccnc1)c1ccccc1	none (no result: Shiga inhibitor)
Cc1nc(NC2=NCN(CCCN3CCOCC3)CN2)nc2c(C)cccc12	Pf growth 48h 2.33µM
COc1cc(C)c(Cl)cc1S(=O)(=O)NC1CC(C)(C)NC(C)(C)C1	Pf growth 96h inconclusive
O=C(Nc1ccc(Cl)c(Cl)c1)Nc1ccc(N2CCCC2)c(S(=O)(=O)Nc2ccccc2Cl)c1	Pf growth 48h 13.1µM, Pf growth 96h 3.7µM
Cc1ccc(N2C(=O)N3[C@H](c4ccc(F)cc4)[C@@H]4C(=O)N(C5CCCCC5)C(=O)[C@@H]4[C@]3(C)C2=O)cc1	Pf growth 96h inconclusive
Cc1c(/C(O)=C2/C(=O)C(=O)N(Cc3cccnc3)C2c2ccccn2)cnn1-c1ccccc1 (stereo not given)	Cycloheximide cs 34, Pf growth 96h inconclusive
COc1cc2cc(CN(CCN3CCCC3)C(=O)Nc3ccc(F)cc3)c(=O)[nH]c2cc1OC	Pf growth 48h 9.28µM
Cc1cc(C)nc(SCC(=O)c2ccc3c(c2)OCCO3)n1	Cycloheximide cs 26, Pf growth 96h inconclusive
O=C(c1cc(COc2ccc(F)cc2Cl)on1)N1CCSCC1	Cycloheximide cs 62, Pf growth 96h inconclusive, Shiga inhibitor 67
Cc1cc(C)cc(NC(=O)N(CCC#N)Cc2cccs2)c1	none
C(=C\CSc1nnnn1-c1ccccc1)/CSc1nnnn1-c1ccccc1	Pf growth 48h inconclusive, Pf growth 96h inconclusive
CCOc1ccc(C(=O)NCCCN2CCOCC2)cc1OCC	none
O=C(Nc1cccc(C(F)(F)F)c1)C(Sc1ncnc2ccccc12)c1ccccc1 (stereo not given)	Pf growth 48h 7.4µM, Pf growth 96h inconclusive
CCN1C(=O)CSC1=Nc1ccccc1Cl	none
CN(C(=O)c1ccoc1)c1ccc2ccccc2c1	Pf growth 96h inconclusive
Nc1nc(Cl)nc2c1ncn2C1CC(O)C(CO)O1 (stereo not given)	none (no result: SARS PLP yeast, Cycloheximide cs, Shiga inhibitor, NS1 function inh)
COc1c(O)c(O)c2oc(-c3ccccc3)cc(=O)c2c1OC	Pf growth 48h inconclusive, Pf growth 96h inconclusive
Cn1c2cc(B(O)O)sc2c2cnn(Cc3c(F)cccc3Cl)c(=O)c21	Pf growth 48h 13.1µM, Pf growth 96h 10.4µM (no result: Cycloheximide cs, Shiga inhibitor, NS1 function inh)
CN(C)S(=O)(=O)c1ccc(C(=O)Nc2nc3ccccc3[nH]2)cc1	Cycloheximide cs 36, Shiga inhibitor 80 (no result: NS1 function inh)
COc1ccccc1CN1CC(C(=O)N2CCCCO2)CCC1=O (stereo not given)	Cycloheximide cs 31, Shiga inhibitor 71
Clc1ccc(-c2ccc(/C=N/Nc3cc(N4CCOCC4)nc(N4CCOCC4)n3)o2)cc1	Pf growth 48h 9.3µM
CO[C@H]1/C=C/O[C@@]2(C)Oc3c(C)c(O)c4c(O)c(c5c(c4c3C2=O)NC2(CCN(CC(C)C)CC2)N=5)=NC(=O)/C(C)=C\C=C\[C@H](C)[C@H](O)[C@@H](C)[C@@H](O)[C@@H](C)[C@H](OC(C)=O)[C@@H]1C	Pf growth 48h 8.5µM, Pf growth 96h 5.4µM (no result: SARS PLP yeast, Cycloheximide cs, Shiga inhibitor, NS1 function inh)
O=C(CSc1nc2ccccc2c(=O)n1-c1ccc(F)cc1)Nc1ccc(N2CCOCC2)cc1	Pf growth 96h inconclusive
O=C(NCCO)c1cc2c([nH]c3ccccc32)c(-c2ccccc2)n1	none
COc1ccccc1C(=O)Nc1cc2c(cc1C(=O)O)OCCCO2	none
N#Cc1ccccc1Sc1ccccc1C(=O)Nc1ccc2ccccc2c1	Pf growth 96h inconclusive, NS1 function inh inconclusive

From PubChem BioAssay
